Screening results: PubChem, National Center for Advancing Translational Sciences (NCATS)
Sampled rows, rich in hits. Any-hit rate of the full collection: about 2.4%.
ATXN2 expr inh: inhibitors of ATXN2 expression; HEK-293 ATXN2-luciferase reporter, luminescence, 24 h; Potency, µM (doses to about 57 µM), for inactives: top-dose activity change, negative = inhibition, hits mostly inhibitors; 0.72% of 360,000 active; further: on the % scale 0 is the no-effect control and ±100 the full control effect; nearly all actives have a fitted effect of over 55% in size
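qHTS (up to 57 uM final) was run with 24 h compound exposure of reporter cells at 37 °C. Each well was multiplexed: SteadyGlo luminescence measured ATXN2-luciferase expression after a fluorogenic Gly-Phe-AFC viability readout (25 uM final).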
Anesthetic bind: binds horse apoferritin like a general anesthetic | apoferritin/1-aminoanthracene competitive binding, fluorescence | Potency, µM (titrated, usually from 77.5 µM), for the others: at the top dose activity change, negative = displacement, hits mostly inhibitors | 0.074% of 350,000 active; further: on the % scale 0 is the no-effect control and ±100 the full control effect; nearly all actives have a fitted effect of over 20% in size
Target sequence (P02791 2-175 limits assumed): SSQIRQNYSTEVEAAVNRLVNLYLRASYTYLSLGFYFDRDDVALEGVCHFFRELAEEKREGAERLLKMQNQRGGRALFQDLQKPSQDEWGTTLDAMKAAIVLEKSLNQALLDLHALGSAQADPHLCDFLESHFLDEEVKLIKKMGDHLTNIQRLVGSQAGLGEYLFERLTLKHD
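Steps: apoferritin (10 uM) was premixed with half-saturated 1-AMA in PBS, compounds were pin-transferred, plates stood 10 min at room temperature, fluorescence was read at 380/535 nm, and curves were fitted with a Hill equation.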
ATXN viability: cell viability loss in ATXN counter-screen; S2 cells (HEK-293 line with an ATXN2-luciferase reporter) viability, CellTiter-Fluor protease fluorescence, 24 h; Potency, µM (doses to about 56.7 µM), hits mostly cytotoxic; 0.49% of 400,000 active; further: nearly all actives have a fitted effect of over 40% in size
TGFb SMAD3 inh: blocks TGF-b signaling; HepG2 CAGA-GFP TGF-b/SMAD3 reporter, GFP fluorescence, 18 h; TGF-beta stimulated, 500 pg/mL final; Potency, µM (highest dose often 46.1 µM), without a hit: at the highest dose activity, negative = inhibition, most hits filed as inhibitors; 1.2% of 410,000 active; AID 588855; further: on the % scale 0 is the no-effect control and ±100 the full control effect; nearly all actives have a fitted effect of over 65% in size
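HEPG2 CAGA-GFP, 1000 cells/well; 2 h settle, 37 C; cpd via pin tool; TGF-b 500 pg/mL final; 18 h, 37 C; GFP imaging ex488/em500-530; %Activity normalised to -TGF-b and +DMSO controls; CRC fit, curve class.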
HepG2 tox-1: kills HepG2 cells in TGF-b inhibitor counter-screen; AID 588856; HepG2 CAGA-GFP viability, ATP luminescence, 18 h; Potency, µM (titrated, usually from 46.1 µM), without a hit: at the highest dose activity change, negative = cytotoxicity, most hits filed as cytotoxic; 0.76% of 410,000 active
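CellTiter-Glo luminescence gave cytotoxicity after 18 hours at 37 degrees C. The cells were HepG2 CAGA-GFP in 1% FBS DMEM, stimulated with 500 pg/mL TGF-beta after compound addition. %Activity was normalised to no-cell wells (complete cell-killing) and DMSO (no toxicity), and curves were fitted and classified.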
TGFb confirm: TGF-b pathway inhibition, cherry-pick retest | shares compounds with TGFb SMAD3 inh | HepG2 CAGA-GFP TGF-b reporter, GFP fluorescence, 18 h; cells stimulated with TGF-beta, 500 pg/mL | Potency, µM (highest dose often 46.1 µM), without a hit: at the highest dose activity, negative = inhibition, most hits filed as inhibitors | 63% of 1,600 active; further: on the % scale 0 is the no-effect control and ±100 the full control effect; nearly all actives have a fitted effect of over 65% in size
HepG2 tox-2: toxic to HepG2 cells in TGF-b counterscreen; shares compounds with TGFb SMAD3 inh; HepG2 CAGA-GFP viability, ATP luminescence, 18 h; cells stimulated with TGF-beta, 500 pg/mL; Potency, µM (series often up to 46.1 µM), inactives show top-dose activity, negative = cytotoxicity, usual class: inhibitors; 27% of 1,600 active; further: on the % scale 0 is the no-effect control and ±100 the full control effect; nearly all actives have a fitted effect of over 70% in size
CCL64 TGFb inh: TGF-b inhibition, CCL64 orthogonal assay; shares compounds with TGFb SMAD3 inh; Potency, µM (series often up to 46.1 µM), for the others: top-dose activity, negative = inhibition, actives largely listed as inhibitors; 41% of 1,600 active; CCL64 CAGA-GFP reporter, TGF-b stimulated, GFP fluorescence, 18 h; AID 720536; further: nearly all actives have a fitted effect of over 65% in size
TGFb COP inh: TGF-b inhibition validated with COP promoter; 3% of 1,600 active; HepG2 COP-GFP TGF-b reporter, GFP fluorescence, 18 h; cells stimulated by added recombinant TGF-beta; shares compounds with TGFb SMAD3 inh; AID 720537; Potency, µM (titrated, usually from 46.1 µM), for the others: at the highest dose activity, negative = inhibition, usual class: inhibitors; further: nearly all actives have a fitted effect of over 70% in size
Active calls of the source: *; i = inactive; ? = inconclusive; . = not tested or not shown. The call rests on the fitted dose curve; in most records, active means well fitted curve in the direction sought with a large enough effect; inconclusive means small, poorly fitted or top-dose-only effect, or another doubt; inactive means no such curve, though single readings can be large; an effect the other way counts as inactive or inconclusive. Potency means the concentration at half of the fitted maximal effect.

SMILES | ATXN2 expr inh | Anesthetic bind | ATXN viability | TGFb SMAD3 inh | HepG2 tox-1 | TGFb confirm | HepG2 tox-2 | CCL64 TGFb inh | TGFb COP inh
COc1ccc(CC(N)C(=O)N[C@H]2[C@@H](O)[C@H](n3cnc4c(N(C)C)ncnc43)O[C@@H]2CO)cc1 (stereo not given in full) | . | 3% | . | . | . | . | . | . | .
COCCNc1nc(NCc2cccc(OC)c2OC)c2sccc2n1 | ? | . | i | -8% | -22% | . | . | . | .
CCCCc1ccc(NC(=O)CN(C)CC(=O)Nc2ccccc2Cl)cc1 | -10% | -19% | i | 22µM* | -33% | ? | 3% | ? | 1%
O=C1[C@@H](Oc2ccccc2)[C@@H](c2cnc3ccccc3c2)N1c1ccccc1 | -29% | . | ? | 11µM* | -22% | 21µM* | -8% | 16µM* | -8%
CC(C)CC(CSc1ccc(Br)cc1)N1CCN(C)CCC1=O (stereo not given) | . | -6% | . | -15% | -20% | . | . | . | .
CCOc1ccc(CN2C(=O)c3ccccc3Sc3ccc(C(=O)NCc4ccco4)cc32)cc1 | 11% | -2% | i | -13% | -6% | . | . | . | .
COc1ccc(OC)c(CN2CCCC(C(=O)c3ccccc3SC)C2)c1 (stereo not given) | ? | -12% | ? | ? | -28% | ? | ? | ? | 40%
O=C(COC(=O)/C=C/c1cccs1)NC1CC1 | -9% | 0% | i | -9% | -15% | . | . | . | .
Cc1occc1C(=O)NCCN1Cc2ccccc2OC(c2ccccc2F)C1 (stereo not given) | . | . | i | . | . | . | . | . | .
Cc1ccc(-n2c(SCC(N)=O)nc3c(c2=O)C2(CCCC2)Cc2ccccc2-3)cc1 | -24% | -22% | i | 8.9µM* | 11% | 13µM* | 15µM* | ? | 19%
O=C1NC[C@H](c2ccccc2)OC(=O)[C@@H](Cc2ccc(F)cc2)CC/C=C/C[C@H]1CC(=O)N(CCO)Cc1ccccc1 | 14µM* | . | 11µM* | 11µM* | . | 21µM* | . | ? | 53%
Cc1cc(/C=N/n2cnnc2)c(C)n1-c1ccc(OCc2ccc(Cl)cc2)cc1 | -19% | ? | ? | ? | -24% | . | . | . | .
N#CC1(NC(=O)CSc2nnc(Nc3ccccc3F)s2)CCCC1 | 23% | . | i | -8% | -4% | . | . | . | .
CC(=O)OCn1ncc(N2CCOCC2)c(Br)c1=O | -14% | -9% | ? | -3% | 2% | . | . | . | .
O=C(NCc1ccccc1)C1=C[C@H](c2ccc(C(F)(F)F)cc2)C[C@H](OCc2ccc(CO)cc2)O1 | -15% | -14% | ? | ? | -28% | ? | -14% | ? | 8%
CN1CCN(c2ccc(Cl)cc2NC(=O)/C=C/c2ccc(F)cc2)CC1 | -9% | -19% | . | ? | -31% | . | . | . | .
CC(Sc1nnc(-c2ccncc2)n1C)C(=O)NCC1CCCO1 (stereo not given) | -3% | . | i | -19% | -9% | . | . | . | .
Cc1ccc(NC(=O)c2ccc(Nc3c([N+](=O)[O-])cc([N+](=O)[O-])cc3[N+](=O)[O-])cc2)cc1 | 20µM* | -17% | . | 13µM* | 13% | 8.2µM* | ? | 6.5µM* | 38%
COc1cc(C)c(S(=O)(=O)NC2CC(C)(C)NC(C)(C)C2)cc1C | -9% | -3% | i | 0% | -9% | . | . | . | .
Cc1ccc(NC(=O)CCC(=O)NNC(=O)C(c2ccccc2)c2ccccc2)c(C)c1 | 2% | -1% | i | -26% | -10% | . | . | . | .
O=C(c1ccc2c3c(cccc13)CC2)C1CCCN(Cc2ccncc2)C1 (stereo not given) | . | ? | i | 7.9µM* | -44% | -29% | ? | ? | 24%
CCC(C)Nc1nc(-c2ccccn2)nc2ccccc12 (stereo not given) | ? | 1% | ? | ? | -14% | 15µM* | ? | 12µM* | 72%
Cc1cccc(-n2ncc3c(N4CCCCCC4)ncnc32)c1 | . | -4% | . | -4% | -25% | . | . | . | .
Cc1ccc(-c2csc(N(CCO)CCCn3c(C(F)(F)F)nc4cc(C(F)(F)F)ccc43)n2)cc1 | 2% | ? | ? | 7.1µM* | -12% | 21µM* | -25% | ? | -4%
C/C(=N\NC(=O)c1c[nH]c2ccccc12)c1ccccn1 | ? | -17% | . | 18% | -25% | . | . | . | .
SMILES | ATXN2 expr inh | Anesthetic bind | ATXN viability | TGFb SMAD3 inh | HepG2 tox-1 | TGFb confirm | HepG2 tox-2 | CCL64 TGFb inh | TGFb COP inh
O=C(C#Cc1ccccc1)c1ccc([N+](=O)[O-])cc1 | ? | -17% | . | ? | 39% | . | . | . | .
Nc1ccccc1C(=O)NC(=O)Nc1ccc(Oc2ncc(Br)cn2)c(Cl)c1 | -9% | . | ? | ? | 0% | ? | -8% | 5.8µM* | -18%
C(=C\c1ccccc1)/CN1CCN(C(c2ccnc3ccccc23)c2nnnn2-c2ccc3c(c2)OCCO3)CC1 (stereo not given) | -17% | . | ? | ? | 1% | 15µM* | -27% | ? | 30%
c1ccc(CCNc2nc(-c3ccccc3)cs2)cc1 | 226% | . | i | . | . | . | . | . | .
Cc1nccc(-c2cccc(N/N=C(\C#N)C(=O)c3ccccc3)c2)n1 | . | -14% | i | 2% | -22% | . | . | . | .
OC(CSc1ccccc1)CN1CCN(c2ccc(Cl)cc2)CC1 (stereo not given) | -21% | . | i | -1% | -36% | . | . | . | .
C[C@H](CO)N1C[C@H](C)[C@@H](CN(C)C(=O)Nc2ccc(C(F)(F)F)cc2)Oc2ccc(NS(=O)(=O)c3ccccc3)cc2C1=O | 0% | . | ? | 6.3µM* | -16% | ? | 1% | ? | 1%
Clc1cccc(Nc2nc(-c3ccncc3)nc3ccccc23)c1 | ? | -3% | ? | 2% | -41% | ? | ? | ? | 9%
CC(=O)Nc1cccc2c1C(=O)N(c1ccccc1OC(C)=O)C2=O | 2% | -2% | i | 9% | -16% | . | . | . | .
C=CCNc1ncnc2c1ncn2C1OC(CO)C(O)C1O (stereo not given) | -7% | -6% | i | 10µM* | 7.9µM* | 10µM* | ? | -18% | 28%
CCOc1ccc(CCN2C(=S)N([C@@H](Cc3ccc(O)cc3)CN3CCC[C@@H]3CN3C(=S)NC[C@@H]3CC(C)C)C[C@@H]2CC(C)C)cc1 | ? | . | ? | 4.5µM* | -10% | ? | -19% | 16µM* | 21%
